{"source": "PubChem BioAssay AID720650", "about": "(Broad Institute, 2013)", "note": "Calls of active or inactive are those of the source. No rule for the calls is given here."}
{"assay": "Biochemical counterscreen for C difficile toxins, absence of UDPG, inhibitor dose response (AID 720650)", "conditions": "series mostly up to 19.5 µM"}
{"smiles": "COCC#Cc1ccc2c(c1)O[C@@H](CN(C)C(=O)CC1CC1)[C@H](C)CN([C@@H](C)CO)S2(=O)=O", "AC50": "inactive"}
{"smiles": "COc1cc(/C=C(\\C#N)C(=O)Nc2ccc3c(c2)OCCO3)ccc1O", "AC50": "> 39 µM (inactive)"}
{"smiles": "Cc1ccccc1S(=O)(=O)N1CCCc2nc(C)c(C)cc21", "AC50": "> 39 µM (inactive)"}
{"smiles": "O=S(=O)(Oc1ccccc1-c1ccccc1)c1ccccc1", "AC50": "inactive"}
{"smiles": "CNC(=O)C[C@@H]1CC[C@H]2[C@H](COc3ccc(NS(=O)(=O)c4ccccc4C)cc3C(=O)N2C)O1", "AC50": "inactive"}
{"smiles": "C[C@H]1CN([C@@H](C)CO)S(=O)(=O)c2ccc(-c3ccncc3)cc2O[C@H]1CN(C)Cc1ccc(Oc2ccccc2)cc1", "AC50": "inactive"}
{"smiles": "C=CCNc1n[nH]c(=S)s1", "AC50": "> 39 µM (inactive)"}
{"smiles": "Nc1nc(Nc2ccccc2)n[nH]1", "AC50": "> 39 µM (inactive)"}
{"smiles": "CCN(CC)CCNc1ccc(C)c2sc3ccc(O)cc3c(=O)c12", "AC50": "5.7 µM (active)"}
{"smiles": "COc1cc(C=NNC(=O)c2ccccc2-n2cccc2)ccc1O", "AC50": "inactive"}
{"smiles": "NS(=O)(=O)c1ccc(NC(=S)NCc2ccc3c(c2)OCO3)cc1", "AC50": "> 39 µM (inactive)"}
{"smiles": "COc1cc(/C=C(/NC(=O)c2ccccc2)C(=O)Nc2ccc(O)cc2)c([N+](=O)[O-])cc1OC", "AC50": "13.9 µM (active)"}
{"smiles": "CCC(C)NC(=O)CSc1nc2cc(S(=O)(=O)N3CCOCC3)ccc2n1CC", "note": "(centres undefined)", "AC50": "inactive"}
{"smiles": "CC(C)CNC(=O)C(=O)NCC1CCCN1S(=O)(=O)c1cccs1", "note": "(centres undefined)", "AC50": "inactive"}
{"smiles": "Oc1ccc2ccc3[nH]cnc3c2c1", "AC50": "18.5 µM (active)"}
{"smiles": "CC12CCC3C(=CCc4cc(O)ccc43)C1CC(=NO)C2O", "note": "(centres undefined)", "AC50": "19.4 µM (active)"}
{"smiles": "O=c1c2ccc(Cl)cc2[nH]c(=S)n1-c1cccnc1", "AC50": "inactive"}
{"smiles": "Cn1c(SCC(=O)c2cc3ccccc3o2)nnc1-c1ccccc1", "AC50": "inactive"}
{"smiles": "CNC(=O)C[C@H]1CC[C@@H]2[C@H](COc3ccc(NC(=O)c4ccc(OC)cc4)cc3C(=O)N2C)O1", "AC50": "> 39 µM (inactive)"}
{"smiles": "Nc1nnn(CC(=O)N/N=C/c2ccc(O)cc2)n1", "AC50": "16.5 µM (active)"}
{"smiles": "FC(F)(F)c1cc(CCN2CCNC[C@H]2Cc2cccc3ccccc23)cc(C(F)(F)F)c1", "AC50": "19.9 µM (active)"}
{"smiles": "CC(=O)N1CC[C@@H]2[C@@H](CO)N(C)c3ccc(-c4ccccc4)cc3[C@@H]21", "AC50": "7.4 µM (active)"}
{"smiles": "CC1CCCN(C(=S)Nc2ccc(F)cc2)C1", "note": "(centres undefined)", "AC50": "inactive"}
{"smiles": "O=C(COc1ccc2ccc(=O)oc2c1)NCCN1CCOCC1", "AC50": "inactive"}
{"smiles": "O=C(NCc1cc(C(F)(F)F)cc(C(F)(F)F)c1)C1CC(c2c(Cl)cccc2Cl)=NO1", "note": "(centres undefined)", "AC50": "inactive"}
{"smiles": "COc1cccc(/C=C/c2onc(C)c2S(=O)(=O)N2CCC(C(=O)NC3CCCCCC3)CC2)c1", "AC50": "inactive"}
{"smiles": "CS(=O)(=O)N(CC(=O)Nc1ccc(S(=O)(=O)N2CCOCC2)cc1)c1ccccc1Br", "AC50": "inactive"}
{"smiles": "COc1cccc2cc(/C(C)=N/NC(=O)c3ccco3)oc12", "AC50": "inactive"}
{"smiles": "N=C(N)c1ccc(N=Nc2c(O)ccc3c2[nH]c2ccccc23)cc1", "AC50": "inactive"}
{"smiles": "COC(=O)/C=C/C(=O)Nc1ccc(O)c(Cl)c1", "AC50": "13.6 µM (active)"}
{"smiles": "Cc1cccc(/C=C/c2onc(C)c2S(=O)(=O)N2CCC(C(=O)NC(C)C)CC2)c1", "AC50": "inactive"}
{"smiles": "Clc1ccc(/C=C/c2ncc[nH]2)c(Cl)c1", "AC50": "inactive"}
{"smiles": "Cc1ccc(C)c2nc(Cl)c(C3NC(=O)c4ccccc4N3)cc12", "note": "(centres undefined)", "AC50": "inactive"}
{"smiles": "C/C(=N\\Nc1ccc([N+](=O)[O-])cc1)c1cccc(N)c1", "AC50": "1.42 µM (active)"}
{"smiles": "COc1ccc(/C=C/c2onc(C)c2S(=O)(=O)N2CCC(C(=O)N3CCC(C)CC3)CC2)cc1", "AC50": "inactive"}
{"smiles": "Cc1ccc2sc(NNC(=O)C3COc4ccccc4O3)nc2c1C", "note": "(centres undefined)", "AC50": "0.238 µM (active)"}
{"smiles": "S=c1[nH]nc(-c2ccccn2)n1/N=C/c1ccc(Cl)cc1", "AC50": "inactive"}
{"smiles": "O=C(CSc1ccccc1)Nc1cc(S(=O)(=O)N2CCOCC2)ccc1N1CCOCC1", "AC50": "inactive"}
{"smiles": "CC(=O)Nc1cccc2cc(O)ccc12", "AC50": "11.1 µM (active)"}
